The results in this text go back to PubChem BioAssay (NCATS).

Where “and” joins values, the source holds several entries; their conditions need not be identical. Equal values may be shown once. A number with no mark means an inactive call. Inconclusive results are not listed. Calls of active or inactive are those of the source. Unless noted, calls follow the shape of the dose curve; as a rule, active = well fitted curve in either direction with a large enough effect (not every such curve was filed as active); inconclusive = small, poorly fitted or top-dose-only effect, or another doubt; inactive = flat fitted curve, though single readings scatter.

A short description of assay [1]: AP1 Signaling Pathway (AID 357).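 Also: ME-180 reporter cells stimulated with EGF at its EC50 level; % is scaled to controls: 0 for no effect and ±100 for the full control effect.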 The conditions noted are these: ME-180 AP-1-bla reporter, EGF-induced, beta-lactamase ratio, 5 h. The gist of the method: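 AP-1-bla ME-180 cells, Opti-MEM + 0.5% dialyzed FBS, plated overnight 37 °C. Cpd titration + EC50 EGF, 5 h 37 °C. CCF4 2.5 h RT; ex 405, em 460/530 ratio → %activity, AC50.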
The target in assay [2] is Cytochrome P450 1A2 (Homo sapiens) (UniProt P05177). The assay is described as follows: p450-cyp1a2 (AID 410; calls by dose curve; also: potency is read from the fitted curve at half-maximal effect;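 as to activity change, negative = inhibition: -100% = full effect of reference inhibitor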). Conditions: recombinant CYP1A2, luciferin-ME demethylation, luminescence; series mostly up to 57 µM. The method in brief:
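Luminescent readout of luciferin formed from Luciferin-ME by human CYP1A2; data normalized against complete inhibition by 57 uM furafylline. Enzyme 20nM, substrate 100uM at Km, 100mM KPO4 buffer, 60 min reaction at room temperature.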

Assay [3] in a line: NFAT Signaling Pathway (AID 444).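 Also: carbachol stimulus at about its EC50 of 1 µM final; % is scaled to controls: 0 for no effect and ±100 for the full control effect.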 The conditions noted are these: Jurkat NFAT-bla M1, carbachol, beta-lactamase ratio, 5 h. The method in brief: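 Jurkat cells with NFAT-driven β-lactamase reporter and co-expressed M1 receptor, stimulated with carbachol (final 1 uM, ~EC50), compound titration, 5 h at 37 °C. CCF4 loaded 1 h at RT; 460/530 nm ratio gave %activity and AC50.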
A short description of assay [4]: Stat Signaling Pathway (AID 446).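 Also: ME-180 cervical cancer cells given 40 pM IL-6 alongside compound; SIE-controlled beta-lactamase reporter measured as 460/530 nm FRET emission ratio; % is scaled to controls: 0 for no effect and ±100 for the full control effect.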 The conditions noted are these: ME-180 (cervical carcinoma) SIE beta-lactamase reporter, IL-6 stimulated, 5 h; series mostly up to 17.2 µM. The gist of the method:
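IL-6/STAT signaling read in ME-180 cells via an SIE beta-lactamase reporter. Stimulus was 40 pM IL-6 (its AC50) for 5 hrs, so both activation and inhibition register.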

The target of assay [5] is Mitogen-activated protein kinase 10 (Mus musculus) (UniProt Q61831). The assay is described as follows: JNK3 AlphaScreen Assay (AID 530).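 Also: kinase came from lysate of stimulated human HepG2 cells; signal reports phosphorylation of biotinylated GST-cJun 1-79 at Ser73 with 10 µM ATP; % is scaled to controls: 0 for no effect and ±100 for the full control effect.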 Conditions: JNK3 lysate, c-Jun phosphorylation; series mostly up to 57.1 µM. The gist of the method: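 Pre-activated (IL-1β/TNFα) JNK3 in HepG2 lysates phosphorylates biotin-GST-cJun(1-79), 10 uM ATP; anti-phospho-cJun(Ser73) AlphaScreen read at room temperature, pH 7.6 Tris buffer. Compounds pre-incubated 15 min as titrations.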
(Alpha assays give light when donor and acceptor beads are brought close together.)

In assay [6] the target is Glucocorticoid receptor (Homo sapiens) (UniProt P04150). The assay is described as follows: GR-GFP Redistribution (AID 450;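 active = compounds whose dose series gives a full or clear partial fitted curve of increased nuclear translocation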; also: potency is read from the fitted curve at half-maximal effect). The conditions noted are these: U2OS GR-GFP nuclear translocation, laser cytometry, 2 h.
Chain of Glucocorticoid receptor (Homo sapiens) (P04150 whole entry, looked up): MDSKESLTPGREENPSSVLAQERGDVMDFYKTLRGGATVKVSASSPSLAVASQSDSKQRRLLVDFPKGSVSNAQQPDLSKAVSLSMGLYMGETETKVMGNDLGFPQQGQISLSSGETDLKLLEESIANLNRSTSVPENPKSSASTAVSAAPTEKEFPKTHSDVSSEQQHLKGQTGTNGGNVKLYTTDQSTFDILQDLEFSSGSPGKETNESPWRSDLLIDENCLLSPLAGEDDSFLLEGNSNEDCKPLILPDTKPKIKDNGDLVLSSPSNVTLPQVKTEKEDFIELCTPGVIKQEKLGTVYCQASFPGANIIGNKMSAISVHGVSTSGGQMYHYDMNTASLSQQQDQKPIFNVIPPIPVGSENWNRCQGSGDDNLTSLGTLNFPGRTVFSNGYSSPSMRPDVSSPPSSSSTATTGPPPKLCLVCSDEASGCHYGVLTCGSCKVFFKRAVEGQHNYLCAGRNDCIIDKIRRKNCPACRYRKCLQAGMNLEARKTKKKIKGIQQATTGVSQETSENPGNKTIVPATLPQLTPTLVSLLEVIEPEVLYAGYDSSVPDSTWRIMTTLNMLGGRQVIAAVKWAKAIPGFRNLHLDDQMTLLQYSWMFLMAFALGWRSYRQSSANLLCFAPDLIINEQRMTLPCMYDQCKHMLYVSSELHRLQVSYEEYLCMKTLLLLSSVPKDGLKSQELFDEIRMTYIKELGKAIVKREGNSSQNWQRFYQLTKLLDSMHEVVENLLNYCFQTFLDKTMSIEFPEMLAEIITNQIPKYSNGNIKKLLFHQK
Assay [7] has the same target. The assay is described as follows: GR-EFC Redistribution (AID 451; calls by dose curve; also: potency is read from the fitted curve at half-maximal effect). The conditions noted are these: CHO-K1 GR-EFC translocation, beta-gal luminescence, 2 h. The gist of the method:
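CHO-K1 cells expressing nuclear EA and GR-ED fragments of b-gal; compounds titrated up to 46 uM final, 2 h at 37 C. GR nuclear translocation read as complemented b-gal luminescence after 1 h RT detection.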

Chain of Cytochrome P450 1A2 (Homo sapiens) (P05177 whole entry, looked up): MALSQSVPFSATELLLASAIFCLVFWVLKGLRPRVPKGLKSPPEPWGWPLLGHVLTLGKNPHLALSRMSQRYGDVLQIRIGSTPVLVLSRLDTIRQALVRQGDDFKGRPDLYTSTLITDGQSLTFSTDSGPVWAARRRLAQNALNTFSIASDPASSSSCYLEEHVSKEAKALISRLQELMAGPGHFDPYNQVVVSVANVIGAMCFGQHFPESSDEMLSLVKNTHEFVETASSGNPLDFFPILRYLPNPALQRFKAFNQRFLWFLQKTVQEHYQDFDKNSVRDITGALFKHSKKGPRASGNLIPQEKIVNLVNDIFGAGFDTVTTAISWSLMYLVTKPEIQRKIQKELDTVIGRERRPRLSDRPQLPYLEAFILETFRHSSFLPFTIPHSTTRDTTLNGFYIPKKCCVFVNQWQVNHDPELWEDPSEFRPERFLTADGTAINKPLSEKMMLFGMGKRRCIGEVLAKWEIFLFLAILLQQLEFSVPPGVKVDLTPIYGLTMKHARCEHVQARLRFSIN

Consider `CCn1cc(C(=O)O)c(=O)c2cc3c(cc21)OCO3`, for which the activity change, negative = inhibition is -4.15% in assay [1] (at 17.2 µM (top of the series)), -1.96% in assay [1] (at 38 µM (top of the series)), -7.01% in assay [3] (at 17.2 µM (top of the series)) and 7.6% in assay [3] (at 38 µM (top of the series)). The Potency in assay [2] is 5.01 µM (active) and 2.51 µM (active). The molecule was called inactive in assay [4]. Further, the Potency entry in assay [5] is “inactive”.
For the molecule `Cc1nc2ccccn2c(=O)c1CCN1CCC(C(=O)c2ccc(F)cc2)CC1`, the activity change, negative = inhibition is -5.86% in assay [1] (at 17.2 µM (top of the series)) and 5.6% in assay [1] (at 38 µM (top of the series)). Moreover, in assay [2], the Potency entry was “inactive”. Also, the molecule was called inactive in assay [4]. Moreover, the Potency in assay [6] was > 46 µM and > 20.6 µM; in assay [7] it was above 46 µM.
`Cc1ccc(Cl)c(Nc2ccccc2C(=O)O)c1Cl`: the activity change, negative = inhibition is -18.4% in assay [1] (at 17.2 µM (top of the series)); -15.5% in assay [1] (at 38 µM (top of the series)); -24% and 22.1% in assay [3] (at 17.2 µM (top of the series)); 0.114% in assay [3] (at 38 µM (top of the series)). The Potency result in assay [2] and in assay [5] was “inactive” each time. For the same molecule, the outcome in assay [4] was inactive. In addition, in assay [7], the Potency was > 46 µM and > 20.6 µM.
Consider `CN(C)C(=O)Oc1cccc([N+](C)(C)C)c1`, for which the activity change, negative = inhibition in assay [1] (at 17.2 µM (top of the series)) is 6.9% and 1.34% and 7.06%; in assay [1] (at 38 µM (top of the series)) it was -1.33%; in assay [3] (at 17.2 µM (top of the series)), -14.6% and 15.5% and 0.313%; in assay [3] (at 38 µM (top of the series)) it was 13%. Further, the Potency entry in assay [2] and in assay [5] was “inactive” each time. Also, in assay [4], the result was inactive. Moreover, the Potency is > 46 µM and > 20.6 µM in assay [6]; > 46 µM and > 20.6 µM in assay [7].
On to `C[n+]1cc2c3c(ccc2c2ccc4cc5c(cc4c21)OCO5)OCO3`, for which the values for the activity change, negative = inhibition in assay [1] (at 17.2 µM (top of the series)), in assay [1] (at 38 µM (top of the series)) and in assay [3] (at 38 µM (top of the series)) were -119% (active), -111% (active) and -48.1% (active), respectively. The Potency is 3.98 µM (active) and 10 µM (active) in assay [2]; > 46 µM and > 20.6 µM in assay [7]. Also, the Potency entry in assay [5] is “inactive”.
`CC1=NS(=O)(=O)c2cc(Cl)ccc2N1`: the activity change, negative = inhibition in assay [1] (at 17.2 µM (top of the series)) is 5.8% and -6.56%; in assay [1] (at 38 µM (top of the series)), -8.76%; in assay [3] (at 17.2 µM (top of the series)), -1.94% and 7.03%; in assay [3] (at 38 µM (top of the series)), 2.63%. Also, the Potency was 7.94 µM (active) and 3.16 µM (active) and 2 µM (active) in assay [2]; > 46 µM and > 20.6 µM in assay [6]; > 46 µM and > 20.6 µM in assay [7]. In addition, the molecule was called inactive in assay [4]. Also, in assay [5], the Potency result is “inactive”.
Take `CN1CCN(CC(=O)N2c3ccccc3C(=O)Nc3cccnc32)CC1`: the activity change, negative = inhibition in assay [1] (at 17.2 µM (top of the series)) was -3.75% and 6.17%; in assay [1] (at 38 µM (top of the series)), 9.42%; in assay [3] (at 17.2 µM (top of the series)) it was -94.8% (active). Moreover, the Potency result in assay [2] and in assay [5] was “inactive” throughout. For the same molecule, in assay [4], the molecule was classed as inactive. Moreover, the Potency in assay [6] is > 46 µM and > 20.6 µM; in assay [7], > 46 µM and > 20.6 µM.
As to `Cc1scc2c1N(C(=O)CN1CCN(C)CC1)c1ccccc1NC2=O`, the activity change, negative = inhibition in assay [1] (at 17.2 µM (top of the series)) is 4.19%; in assay [1] (at 38 µM (top of the series)), 15.1%; in assay [3] (at 17.2 µM (top of the series)), -41.8% (active); in assay [3] (at 38 µM (top of the series)) it was -72.8% (active). For the same molecule, the Potency result in assay [2] and in assay [5] was “inactive” each time. In addition, the result in assay [4] was inactive.
As for `CCN(CC)CCOCCOC(=O)C1(c2ccccc2)CCCC1`, the values for the activity change, negative = inhibition in assay [1] (at 17.2 µM (top of the series)) and in assay [1] (at 38 µM (top of the series)) were -7.4% and 16.3%, respectively. The Potency in assay [2] is 12.6 µM (active); in assay [7], > 46 µM and > 20.6 µM. Besides, the outcome in assay [4] was inactive. In assay [5], the Potency entry was “inactive”.
With `Cc1nc2sccn2c(=O)c1CCN1CCC(=C(c2ccc(F)cc2)c2ccc(F)cc2)CC1`, the activity change, negative = inhibition was -9.89% in assay [1] (at 17.2 µM (top of the series)) and -17.2% in assay [1] (at 38 µM (top of the series)). The Potency entry in assay [2] and in assay [5] was “inactive” in each case. The molecule was classed as inactive in assay [4]. For the same molecule, the Potency in assay [7] is above 46 µM.
With `CC(=O)Oc1cc(C(C)C)c(OCCN(C)C)cc1C`, the figures for the activity change, negative = inhibition in assay [1] (at 17.2 µM (top of the series)) and in assay [1] (at 38 µM (top of the series)) were 7.18% and 22.7%, respectively. The Potency in assay [2] was 7.94 µM (active) and 3.16 µM (active); in assay [7] it was > 46 µM and > 20.6 µM. Besides, the call in assay [4] was inactive. For the same molecule, in assay [5], the Potency entry was “inactive”.
Consider `NC(N)=NC(=O)Cc1c(Cl)cccc1Cl`, for which the activity change, negative = inhibition is 3.24% in assay [1] (at 17.2 µM (top of the series)), 6.16% in assay [1] (at 38 µM (top of the series)), 3.14% in assay [3] (at 17.2 µM (top of the series)) and 2.06% in assay [3] (at 38 µM (top of the series)). The Potency entry in assay [2] and in assay [5] was “inactive” each time. Besides, the result in assay [4] was inactive. Further, the Potency in assay [7] was > 46 µM and > 20.6 µM.
As for `O=C(O)CN(CCN(CC(=O)O)CC(=O)O)CCN(CC(=O)O)CC(=O)O`, the activity change, negative = inhibition in assay [1] (at 17.2 µM (top of the series)) is -3.91%; in assay [1] (at 38 µM (top of the series)), 10%; in assay [3] (at 17.2 µM (top of the series)) it was -4.47%; in assay [3] (at 38 µM (top of the series)), 2.2%. Besides, the Potency result in assay [2] and in assay [5] was “inactive” throughout. In addition, the outcome in assay [4] was inactive. Besides, the Potency in assay [7] was > 46 µM and > 20.6 µM.
In the case of `CC[N+](C)(C)c1cccc(O)c1`, the activity change, negative = inhibition in assay [1] (at 17.2 µM (top of the series)) is 1.89% and 0.722%; in assay [1] (at 38 µM (top of the series)), 2.69%; in assay [3] (at 17.2 µM (top of the series)) it was -26.4%; in assay [3] (at 38 µM (top of the series)), -18.1%. Also, the Potency result in assay [2] and in assay [5] was “inactive” in each case. In addition, the molecule was classed as inactive in assay [4].
`CN(C)CCOC(=O)COc1ccc(Cl)cc1`: the activity change, negative = inhibition in assay [1] (at 17.2 µM (top of the series)) was 0.605%; in assay [1] (at 38 µM (top of the series)), -0.251%; in assay [3] (at 17.2 µM (top of the series)), 0.868%; in assay [3] (at 38 µM (top of the series)), 7.1%. The Potency was 15.8 µM (active) and 10 µM (active) in assay [2]; > 46 µM and > 20.6 µM in assay [6]; > 46 µM and > 20.6 µM in assay [7]. Also, the outcome in assay [4] was inactive. Besides, the Potency result in assay [5] is “inactive”.
For `Brc1c(NC2=NCCN2)ccc2nccnc12`, the activity change, negative = inhibition in assay [1] (at 17.2 µM (top of the series)) is -0.374%; in assay [1] (at 38 µM (top of the series)) it was 6.19%; in assay [3] (at 17.2 µM (top of the series)) it was 15.8%; in assay [3] (at 38 µM (top of the series)), 1.97%. For the same molecule, the Potency entry in assay [2] and in assay [5] was “inactive” in each case. In addition, the call in assay [4] was inactive. The Potency was > 46 µM and > 20.6 µM in assay [6]; above 46 µM in assay [7].
